# Experimental data from paper PMC5540273 (PLoS ONE, 2017).
# Assays:
# Details in all cases: concentration: 1 μM, replicates: in singlicate; n = 1
# PDGFRB = system: PDGFRB
# PDPK1 = system: PDPK1
# PFTAIRE2 = system: PFTAIRE2
# PFTK1 = system: T1, PFTK1
# T1 construct: gene CDK14
# PHKG1 = system: PHKG1
# PHKG2 = system: PHKG2
# PIK3C2B = system: PIK3C2B
# PIK3C2G = system: PIK3C2G
# PIK3CA = system: PIK3CA
# PIK3CB = system: PIK3CB
# PIK3CD = system: PIK3CD
# PIK3CG = system: PIK3CG
# PIK4CB = system: T2, PIK4CB
# T2 construct: gene PI4KB
# PIKFYVE = system: PIKFYVE
# PIM1 = system: PIM1
# PIM2 = system: PIM2
# PIM3 = system: PIM3
# PIP5K1A = system: PIP5K1A
# PIP5K1C = system: PIP5K1C
# PIP5K2B = system: PIP5K2B
# 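Note: KINOMEscan kinase panel screen.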
SMILES,%Inh (PDGFRB),%Inh (PDPK1),%Inh (PFTAIRE2),%Inh (PFTK1),%Inh (PHKG1),%Inh (PHKG2),%Inh (PIK3C2B),%Inh (PIK3C2G),%Inh (PIK3CA),%Inh (PIK3CB),%Inh (PIK3CD),%Inh (PIK3CG),%Inh (PIK4CB),%Inh (PIKFYVE),%Inh (PIM1),%Inh (PIM2),%Inh (PIM3),%Inh (PIP5K1A),%Inh (PIP5K1C),%Inh (PIP5K2B)
CC(C)(C)OC(=O)NC1CCCN(c2cc(-c3ccc4c(N)n[nH]c4c3)nc(N)n2)C1 (centres unmarked) [GSK2286096],14%,84%,18%,0%,0%,0%,0%,0%,0%,0%,0%,19%,1%,0%,9%,0%,5%,0%,7%,19%
OCCOCCn1ccc2ncnc(Nc3ccc(Oc4cccc(Cl)c4)c(Cl)c3)c21,0%,13%,0%,10%,0%,26%,0%,0%,0%,0%,0%,0%,0%,25%,2%,0%,5%,0%,34%,0%
Nc1nc(-c2ccccn2)c(-c2ccnc3ccccc23)s1 [GW548057],23%,0%,9%,29%,0%,6%,0%,0%,7%,14%,0%,10%,0%,33%,0%,0%,0%,54%,87%,14%
Cl.O=S(=O)(c1cccc(F)c1)c1ccc(Nc2ncnc3cc(Br)sc23)cc1Cl [GSK306886],46%,0%,24%,21%,0%,0%,28%,0%,0%,0%,21%,5%,6%,0%,14%,0%,0%,9%,70%,3%
Cn1ccc2ncnc(Nc3ccc(Oc4cccc(Cl)c4)c(Cl)c3)c21,4%,22%,24%,0%,0%,10%,0%,28%,10%,60%,8%,8%,0%,0%,8%,17%,22%,0%,0%,54%
CS(=O)(=O)CCNCc1nc(-c2ccc3ncnc(Nc4ccc(OCc5cccc(F)c5)c(Cl)c4)c3c2)cs1.Cl [GW583340],12%,0%,12%,16%,0%,0%,37%,0%,0%,0%,29%,0%,26%,0%,20%,0%,8%,1%,38%,0%
O=C(Nc1ccccc1)Nc1ccc(Oc2ccc3nccn3n2)cc1,99%,0%,0%,0%,0%,5%,0%,0%,0%,0%,0%,0%,0%,5%,0%,6%,0%,4%,25%,7%
Cn1cc(-c2ccc3c(c2)CCN3C(=O)Cc2cccc(C(F)(F)F)c2)c2c(N)ncnc21 [GSK2606414],55%,6%,18%,0%,6%,0%,0%,2%,0%,0%,0%,0%,6%,0%,0%,0%,0%,0%,0%,0%
COC(=O)c1cccc(NC(=O)NCCNc2ccnc(Nc3ccc(F)cc3)n2)c1 [GSK1379883],51%,5%,9%,18%,0%,0%,4%,0%,9%,0%,0%,8%,0%,1%,0%,0%,0%,34%,56%,5%
O=C(c1ccc(-c2cc(-c3c[nH]nc3-c3ccccn3)ccn2)cc1)N1CCCC1 [GW792479],4%,0%,6%,0%,0%,19%,0%,5%,0%,0%,0%,0%,4%,19%,100%,21%,8%,0%,14%,0%
